According to PubChem BioAssay (NCI):
About 83,000 compounds went through this panel and 20% of them were active in at least one assay; those are over-represented in the sample as a whole.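 Activity criterion: percent growth below 10, measured after cells in 96-well plates were exposed to a single compound concentration for 48 hours.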 Activity calls are given as the source filed them.

Tests used:
Assay in all cases: NCI-60 one-dose screen, 48 h (100 = growth as untreated, 0 = no growth, -100 = all killed)
Details in all cases: 10 µM
SK-MEL-2 melanoma = test system: SK-MEL-2 melanoma
EKVX NSCLC = test system: EKVX NSCLC
SN12C renal = test system: SN12C renal
UO-31 renal = test system: UO-31 renal
TK-10 renal = test system: TK-10 renal
ACHN renal = test system: ACHN renal
CAKI-1 renal = test system: CAKI-1 renal
A498 renal = test system: A498 renal
CCRF-CEM leukemia = test system: CCRF-CEM leukemia
MOLT-4 leukemia = test system: MOLT-4 leukemia
SR leukemia = test system: SR leukemia
RPMI-8226 leukemia = test system: RPMI-8226 leukemia
OVCAR-8 ovarian = test system: OVCAR-8 ovarian
OVCAR-5 ovarian = test system: OVCAR-5 ovarian
OVCAR-4 ovarian = test system: OVCAR-4 ovarian
SK-OV-3 ovarian = test system: SK-OV-3 ovarian
IGROV1 ovarian = test system: IGROV1 ovarian
OVCAR-3 ovarian = test system: OVCAR-3 ovarian
HS 578T breast = test system: HS 578T breast
NCI/ADR-RES ovarian = test system: NCI/ADR-RES ovarian

Measured: growth

CCOc1ccc(/C=N/NC(=O)Cn2nc(Cc3ccc([N+](=O)[O-])cc3)c3onc(C)c3c2=O)cc1
inactive: SK-MEL-2 melanoma 51.9% | EKVX NSCLC 16.3% | SN12C renal 11.2% | A498 renal 45.1% | CCRF-CEM leukemia 89.3% | MOLT-4 leukemia 75.7% | SR leukemia 62.7% | RPMI-8226 leukemia 68.9% | OVCAR-5 ovarian 43.8% | SK-OV-3 ovarian 91.3% | IGROV1 ovarian 27.6%
active: UO-31 renal -48.1% | TK-10 renal -12.2% | ACHN renal -68% | CAKI-1 renal -9.88% | OVCAR-8 ovarian -16.5% | OVCAR-4 ovarian -34.8% | OVCAR-3 ovarian -37.5%

Cc1ccc(/C=C/C(=O)c2ccc(NC(=O)CSc3nnc(-c4c[nH]c5ccccc45)n3-c3ccccc3)cc2)cc1
active: RPMI-8226 leukemia 4.29%
inactive: SK-MEL-2 melanoma 90.5% | EKVX NSCLC 77% | SN12C renal 76.1% | UO-31 renal 55.3% | TK-10 renal 107% | ACHN renal 78.3% | CAKI-1 renal 80.6% | A498 renal 111% | CCRF-CEM leukemia 93.7% | MOLT-4 leukemia 68.3% | SR leukemia 72.4% | OVCAR-8 ovarian 96.4% | OVCAR-5 ovarian 103% | OVCAR-4 ovarian 85.2% | SK-OV-3 ovarian 106% | IGROV1 ovarian 93.1% | OVCAR-3 ovarian 83.2% | HS 578T breast 83.8%

O=C(CNc1nc(-c2ccccc2)cs1)Nc1cccc([N+](=O)[O-])c1
active: SK-MEL-2 melanoma -79.9% | EKVX NSCLC -97.1% | SN12C renal -77.8% | UO-31 renal -95.7% | TK-10 renal -92.2% | ACHN renal -100% | CAKI-1 renal -88.9% | A498 renal -88.1% | CCRF-CEM leukemia 0.432% | MOLT-4 leukemia 0.799% | SR leukemia 2.8% | RPMI-8226 leukemia -18% | OVCAR-8 ovarian -11.1% | OVCAR-5 ovarian -92.8% | OVCAR-4 ovarian -45.7% | SK-OV-3 ovarian -22% | IGROV1 ovarian -47.4% | OVCAR-3 ovarian -44.6%

Cc1noc2c(Cc3ccccc3)nn(CC(=O)N/N=C/c3ccc(F)cc3)c(=O)c12
inactive: SK-MEL-2 melanoma 73.7% | EKVX NSCLC 70.8% | SN12C renal 25.6% | TK-10 renal 59.2% | CAKI-1 renal 33.2% | CCRF-CEM leukemia 100% | MOLT-4 leukemia 106% | SR leukemia 102% | RPMI-8226 leukemia 83.7% | OVCAR-8 ovarian 33.1% | OVCAR-5 ovarian 93.7% | SK-OV-3 ovarian 28.9% | IGROV1 ovarian 70.4% | OVCAR-3 ovarian 44.6%
active: UO-31 renal 5.87% | ACHN renal 9.34% | A498 renal -20% | OVCAR-4 ovarian 5.18% | HS 578T breast -1.33%

CN1C(=O)N(C)C2SC(N/N=C/c3ccccc3)=NC21 (stereo unspecified)
inactive: SK-MEL-2 melanoma 73.3% | EKVX NSCLC 90.7% | SN12C renal 81.5% | UO-31 renal 65.4% | TK-10 renal 87.4% | ACHN renal 96.3% | CAKI-1 renal 72.5% | A498 renal 81.7% | CCRF-CEM leukemia 78.4% | MOLT-4 leukemia 54.9% | SR leukemia 13.6% | RPMI-8226 leukemia 97.4% | OVCAR-8 ovarian 97.1% | OVCAR-5 ovarian 94.4% | OVCAR-4 ovarian 94.6% | SK-OV-3 ovarian 95.7% | IGROV1 ovarian 64.5% | OVCAR-3 ovarian 25.1% | HS 578T breast 66.1% | NCI/ADR-RES ovarian 44.6%

COc1cc(/C=C/C(=O)c2ccc(C(F)(F)F)cc2)ccc1Oc1nc(Nc2ccc(F)cc2)nc(N(C)C)n1
inactive: SK-MEL-2 melanoma 78.4% | EKVX NSCLC 66% | SN12C renal 69.6% | UO-31 renal 50.3% | TK-10 renal 88.5% | ACHN renal 84.2% | CAKI-1 renal 69.6% | A498 renal 94.4% | CCRF-CEM leukemia 64.8% | MOLT-4 leukemia 40.7% | SR leukemia 30.4% | RPMI-8226 leukemia 13.5% | OVCAR-8 ovarian 85% | OVCAR-5 ovarian 92.7% | OVCAR-4 ovarian 69.8% | SK-OV-3 ovarian 103% | IGROV1 ovarian 91.4% | OVCAR-3 ovarian 79.6% | HS 578T breast 91.6% | NCI/ADR-RES ovarian 66.7%

CC(C)(C)c1ccc(NCc2cn(-c3ccc(C(=O)O)cc3)nc2-c2ccc(C#N)cc2)cc1
inactive: SK-MEL-2 melanoma 53.1% | SN12C renal 16.1% | UO-31 renal 35.7% | TK-10 renal 86.3% | ACHN renal 27% | CAKI-1 renal 34.4% | A498 renal 58.2% | CCRF-CEM leukemia 16.3% | RPMI-8226 leukemia 14.6% | OVCAR-8 ovarian 28.5% | OVCAR-5 ovarian 32.6% | OVCAR-4 ovarian 36.7% | SK-OV-3 ovarian 112% | IGROV1 ovarian 36.5% | OVCAR-3 ovarian 19.7% | HS 578T breast 37.4% | NCI/ADR-RES ovarian 11.7%
active: EKVX NSCLC -36.7% | MOLT-4 leukemia 8.13% | SR leukemia 5.39%

CN1CCN(c2ccc(C(=O)/C=C/c3ccc(OC(F)F)cc3)cc2)CC1
inactive: SK-MEL-2 melanoma 111% | EKVX NSCLC 80.1% | SN12C renal 26.4% | UO-31 renal 31.4% | TK-10 renal 63.8% | ACHN renal 65.5% | CAKI-1 renal 65.8% | A498 renal 51.6% | CCRF-CEM leukemia 21.9% | OVCAR-8 ovarian 44.8% | OVCAR-5 ovarian 80.3% | OVCAR-4 ovarian 59% | SK-OV-3 ovarian 76% | IGROV1 ovarian 27.5% | OVCAR-3 ovarian 38.4% | HS 578T breast 63.8% | NCI/ADR-RES ovarian 54.7%
active: MOLT-4 leukemia 0.533% | SR leukemia 6.8% | RPMI-8226 leukemia 5.53%

Nc1nc(-c2ccccc2)cs1
inactive: SK-MEL-2 melanoma 61.6% | EKVX NSCLC 32% | SN12C renal 68.2% | UO-31 renal 29% | TK-10 renal 83.5% | ACHN renal 59.5% | CAKI-1 renal 69.9% | A498 renal 94.7% | CCRF-CEM leukemia 43.3% | MOLT-4 leukemia 35.1% | SR leukemia 30% | RPMI-8226 leukemia 34.6% | OVCAR-8 ovarian 37.7% | OVCAR-5 ovarian 83.5% | OVCAR-4 ovarian 59.4% | SK-OV-3 ovarian 82.5% | IGROV1 ovarian 63.7% | OVCAR-3 ovarian 44.6% | HS 578T breast 55.8% | NCI/ADR-RES ovarian 28.5%

CC(=O)Nc1ccc(-n2cnc3cc(-c4ccc(NS(C)(=O)=O)cc4)ccc32)cc1
inactive: SK-MEL-2 melanoma 73.2% | EKVX NSCLC 61% | SN12C renal 46.3% | UO-31 renal 32.1% | TK-10 renal 83.7% | ACHN renal 52.3% | CAKI-1 renal 17.5% | A498 renal 86.5% | CCRF-CEM leukemia 36.1% | MOLT-4 leukemia 24.5% | SR leukemia 21.8% | RPMI-8226 leukemia 55.8% | OVCAR-8 ovarian 66.9% | OVCAR-5 ovarian 79.3% | OVCAR-4 ovarian 60% | SK-OV-3 ovarian 87.9% | IGROV1 ovarian 36.4% | OVCAR-3 ovarian 63.1% | HS 578T breast 57.9%

CCOC(=O)C1=C(N)N(c2ccccc2)C2=C(C(=O)CC(C)(C)C2)C1c1ccc(Cl)cc1 (stereo unspecified)
inactive: SK-MEL-2 melanoma 30.2% | EKVX NSCLC 27.7% | SN12C renal 64.2% | UO-31 renal 29% | TK-10 renal 80.4% | ACHN renal 22.3% | CAKI-1 renal 50.2% | A498 renal 67.2% | CCRF-CEM leukemia 15.4% | SR leukemia 13.1% | OVCAR-8 ovarian 61.1% | OVCAR-5 ovarian 57.6% | OVCAR-4 ovarian 29.3% | SK-OV-3 ovarian 43.7% | IGROV1 ovarian 59.5% | OVCAR-3 ovarian 51.6% | HS 578T breast 71.9%
active: MOLT-4 leukemia 1.54% | RPMI-8226 leukemia 7.68%

Cn1cc(/C=N/Nc2ccnc3cc(Cl)ccc23)c2ccccc21
active: SK-MEL-2 melanoma -72.3% | EKVX NSCLC -85.1% | SN12C renal -59.4% | UO-31 renal -90.1% | TK-10 renal -72.1% | ACHN renal -92.7% | CAKI-1 renal -85.3% | A498 renal -80.2% | CCRF-CEM leukemia -35.6% | MOLT-4 leukemia -32.1% | SR leukemia -25% | RPMI-8226 leukemia -41.4% | OVCAR-8 ovarian -52.7% | OVCAR-5 ovarian -90.5% | OVCAR-4 ovarian -76.4% | SK-OV-3 ovarian -71.2% | IGROV1 ovarian -72.3% | OVCAR-3 ovarian -89.8% | HS 578T breast -63.7% | NCI/ADR-RES ovarian -79.8%

CC(=O)Nc1ccc(-c2cn(-c3cccc(C(=O)Nc4cc(CN5CCOCC5)cc(C(F)(F)F)c4)c3)nn2)cn1
inactive: NCI/ADR-RES ovarian 67.9%
active: SK-MEL-2 melanoma -84.6% | EKVX NSCLC -88.1% | SN12C renal -93.2% | UO-31 renal -93.5% | TK-10 renal -99.3% | ACHN renal -100% | CAKI-1 renal -91.9% | A498 renal -95.5% | CCRF-CEM leukemia -5.47% | MOLT-4 leukemia -22.2% | SR leukemia 0.486% | RPMI-8226 leukemia 2.68% | OVCAR-8 ovarian -37% | OVCAR-5 ovarian -95% | OVCAR-4 ovarian -82.6% | SK-OV-3 ovarian -67.6% | IGROV1 ovarian -84.6% | OVCAR-3 ovarian -54.5% | HS 578T breast -46.2%

COc1cc(/C=C/C(=O)c2ccc(F)cc2)ccc1Oc1nc(Nc2ccc(F)cc2)nc(N(C)C)n1
active: MOLT-4 leukemia 1.46% | SR leukemia 4.07%
inactive: SK-MEL-2 melanoma 61% | EKVX NSCLC 50.1% | SN12C renal 60.1% | UO-31 renal 47.1% | TK-10 renal 99.4% | ACHN renal 50.9% | CAKI-1 renal 58% | A498 renal 86.5% | CCRF-CEM leukemia 15.2% | RPMI-8226 leukemia 24.2% | OVCAR-8 ovarian 42.7% | OVCAR-5 ovarian 93.1% | OVCAR-4 ovarian 56.1% | SK-OV-3 ovarian 103% | IGROV1 ovarian 93.8% | OVCAR-3 ovarian 64.2% | HS 578T breast 59.3% | NCI/ADR-RES ovarian 50.6%

COc1cc2c(cc1OC)/C(=C\c1sc(Nc3ccc(O)cc3)nc1O)C(C(=O)O)=N2
inactive: EKVX NSCLC 59.9% | SN12C renal 35.4% | UO-31 renal 39.7% | TK-10 renal 77.4% | ACHN renal 37.8% | CAKI-1 renal 26.9% | A498 renal 103% | CCRF-CEM leukemia 19.3% | MOLT-4 leukemia 25.9% | SR leukemia 17% | RPMI-8226 leukemia 16.1% | OVCAR-8 ovarian 22.8% | OVCAR-5 ovarian 34.6% | OVCAR-4 ovarian 54% | SK-OV-3 ovarian 47.3% | IGROV1 ovarian 34.3% | HS 578T breast 31%
active: SK-MEL-2 melanoma -9.38% | OVCAR-3 ovarian 3.64%
